Test results taken from PubChem BioAssay.
Values without a mark were called inactive.

Assay: basal S. cerevisiae growth modulation, no modifier, primary screen, OD600, strain BY4716, 24 h, basal condition (AID 1173)
Conditions: OD600, 24 h, higher = more signal, called active from +8 up or from −8 down

Row | Structure (SMILES) | z-score
1 | CC(C)NC(=O)[C@@]1(c2ccc([N+](=O)[O-])cc2)CC(=O)N(C2CCCCC2)[C@@H]1c1ccc(CO)cc1 | 0.178
2 | CCOC(=O)C[C@H]1[C@H](OC(=O)Cc2ccc3c(c2)OCO3)[C@@H](NC(=O)c2ccc3ccccc3n2)c2cc(OCCCO)ccc2N1C(=O)c1ccccc1 | -0.407
3 | O=c1cccc(-c2ccc([N+](=O)[O-])cc2)o1 | -0.589
4 | CC(C)N1C(=O)C[C@@](C(=O)O)(c2ccc([N+](=O)[O-])cc2)[C@H]1c1ccc(CO)cc1 | -0.717
5 | CCCCCCCCCC(O)C1C=CC2C(=O)N(c3ccccc3)C(=O)C2N1Nc1cc(OC)c(OC)c(OC)c1 (configuration not stated) | 0.953
6 | COC(=O)[C@@]1(Cc2ccc(OC)cc2)[C@H]2c3cc(C(=O)N(C)C)n(Cc4ccc(C)o4)c3C[C@H]2CN1C(=O)c1ccccc1 | 0.256
7 | [N-]=[N+]=Nc1ccccc1C[C@]1(C(=O)NCC(O)CO)COC(c2ccc(OCCCO)cc2)=N1 (some centres not stated) | -0.226

Assay: MM1S myeloma cell viability, profiling panel, resazurin fluorescence, basal, 24 h, PK04 Diversity Set (AID 1174);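 also: MM1S multiple myeloma cell line; test concentration not given here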
Conditions: higher = more signal, called active from +8 up or from −8 down

Row | Structure (SMILES) | z-score
8 | NC(=O)[C@@]1(Cc2ccccc2)COC(c2ccc(OCCCO)cc2)=N1 | 0.153
9 | CCOC(=O)C[C@H]1[C@H](OC(=O)c2ccc(C(=O)c3ccccc3)cc2)[C@@H](NC(=O)c2ccc3ccccc3n2)c2cc(OCCCO)ccc2N1C(=O)Cc1ccc(OC)cc1 | 0.0487
10 | COC(=O)[C@@H]1N=C(c2ccc(OCCCO)cc2)O[C@@H]1c1ccccc1 | 1.09
11 | CCOc1cc(C(O)C2C=CC3C(=O)NC(=O)C3N2Nc2ccc(Cl)cc2Cl)ccc1O (configuration not stated) | -2.35
12 | CCOC(=O)C=Cc1cccc(C)c1O | -0.753
13 | COC(=O)[C@@]1(Cc2ccc(OC)cc2)[C@H]2c3cc(C(=O)N4CCCC4)n(CCO)c3C[C@H]2CN1C(=O)c1ccccc1 | -2.2
14 | CC1=C2[C@@H](CCc3ccccc3)OB(O)C[C@@H]2[C@@H]2C(=O)N(Cc3ccccc3)C(=O)[C@@H]2C1 | -0.249
15 | C=CC[C@@H](OC(=O)Nc1ccc(SC)cc1)c1ccc(O)c(F)c1 | -2.32
16 | COCCCNC(=O)[C@@]1(CCC(=O)OC(C)(C)C)N=C(c2ccc(OCCCO)cc2)O[C@H]1c1ccccc1N=[N+]=[N-] | -0.0477
17 | CCOC(=O)C[C@H]1[C@H](OC(=O)c2cc3ccccc3oc2=O)[C@@H](NC(=O)CC(C)C)c2cc(OCCCO)ccc2N1C(=O)c1ccc2ccccc2n1 | -0.043
18 | Cc1ccc(C(C)CC(O)C2C=CC3C(=O)N(c4ccccc4)C(=O)C3N2Nc2ccccc2)o1 (configuration not stated) | -1.01
19 | CN(C)c1ccc(C(O)C2C=CC3C(=O)NC(=O)C3N2Nc2ccccn2)cc1 (configuration not stated) | -1.21
20 | CCCCN1CC=CC23O[C@@H]4/C=C\CCCOC(=O)C4[C@H]2C(=O)N(CCO)[C@@H]3C1=O (some centres not stated) | 0.294
21 | COc1ccc([Si](C)(C)[C@@H]2[C@@H](CCO)O[C@]3(C(=O)N(Cc4ccccc4)c4ccc(N5C(=O)c6cccc7cccc5c67)cc43)[C@H]2C)cc1 | 0.274
22 | Oc1ccc2cc[n+](Cc3cc4c(cc3Br)OCO4)cc2c1 | -0.526
23 | CCCNC(=O)[C@@H]1c2ccccc2C(=O)N(Cc2ccc(OC(F)(F)F)cc2)[C@H]1c1ccc(CO)cc1 | 0.186
24 | COCCOC(=O)N1C(=O)[C@@]2(c3cc(C#CC4=CCCCC4)ccc31)[C@H](c1ccccc1OCCO)N1[C@H](c3ccccc3)[C@H](c3ccccc3)OC(=O)[C@H]1[C@@H]2C(=O)NC[C@H](O)c1ccccc1 | -2.19
25 | O=C1N(CCS(=O)(=O)c2ccccc2)c2ccccc2[C@H]2OC(c3ccc(OCCCO)cc3)=N[C@@]12Cc1ccccc1 | -2.38

Row | Structure (SMILES) | z-score
26 | [N-]=[N+]=Nc1ccccc1C[C@]1(C(=O)NCCN2CCOCC2)COC(c2ccc(OCCCO)cc2)=N1 | 0.892
27 | C=CC[C@@]1(C(=O)NCCCOC)N=C(c2ccc(OCCCO)cc2)O[C@@H]1c1ccccc1N=[N+]=[N-] | -0.394
28 | COC(=O)C1=CC(CCCO)=CC(c2ccc(CN3CCCC3)cc2)N(Cc2cccc(OC(F)(F)F)c2)C=C1C(=O)OC (configuration not stated) | -0.728
29 | CCCC=C(CCC)[C@@H](NC(=O)c1cccs1)c1ccc(C(=O)OC)cc1 | 0.645
30 | CC1=C2[C@@H](CCc3ccccc3)OB(O)C[C@@H]2[C@@H]2C(=O)N(C)C(=O)[C@@H]2C1 | -0.313
31 | COCCOC(=O)N1C(=O)[C@@]2(c3cc(C#CC4(O)CCCCCC4)ccc31)[C@H](c1ccc(O)cc1)N1[C@H](c3ccccc3)[C@H](c3ccccc3)OC(=O)[C@H]1[C@@H]2C(=O)N1CCN(c2ncccn2)CC1 | -0.705
32 | COC(=O)[C@@]1(Cc2ccc(F)cc2)[C@H]2c3cc(C(=O)N(C)C)n(Cc4ccc(OC(F)(F)F)cc4)c3C[C@H]2CN1C(=O)c1ccccc1 | -0.933
33 | C=CCNC(=O)[C@H]1[C@@H]2C(=O)O[C@@H](c3ccccc3)[C@@H](c3ccccc3)N2[C@@H](c2ccccc2OCCO)[C@]12C(=O)N(C(=O)OCCOC)c1ccc(C#CC3(O)CCCCCC3)cc12 | -3.39
34 | C=C(COC)/C(=C/C[C@H](OC(=O)c1ccncc1)c1ccccc1OCCO)c1cc(C(=O)OC)ccc1OC | -2.16
35 | CC(C)c1ccc(NN2C(C(O)c3ccc(C#N)cc3)C=CC3C(=O)N(c4ccccc4)C(=O)C32)cc1 (configuration not stated) | -1.26
36 | CC(C)NC(=O)[C@@]1(c2ccc([N+](=O)[O-])cc2)CC(=O)N(C2CCCCC2)[C@@H]1c1ccc(CO)cc1 | 1.16
37 | CCOC(=O)C[C@H]1[C@H](OC(=O)Cc2ccc3c(c2)OCO3)[C@@H](NC(=O)c2ccc3ccccc3n2)c2cc(OCCCO)ccc2N1C(=O)c1ccccc1 | -1.51
38 | O=c1cccc(-c2ccc([N+](=O)[O-])cc2)o1 | 0.697
39 | CC(C)N1C(=O)C[C@@](C(=O)O)(c2ccc([N+](=O)[O-])cc2)[C@H]1c1ccc(CO)cc1 | 0.305
40 | CCCCCCCCCC(O)C1C=CC2C(=O)N(c3ccccc3)C(=O)C2N1Nc1cc(OC)c(OC)c(OC)c1 (configuration not stated) | -4.42
41 | COC(=O)[C@@]1(Cc2ccc(OC)cc2)[C@H]2c3cc(C(=O)N(C)C)n(Cc4ccc(C)o4)c3C[C@H]2CN1C(=O)c1ccccc1 | -3.45
42 | [N-]=[N+]=Nc1ccccc1C[C@]1(C(=O)NCC(O)CO)COC(c2ccc(OCCCO)cc2)=N1 (some centres not stated) | 0.303
